# ChEMBL document CHEMBL3988442, “University of Dundee, Small-Polar-MMV Screening Library” (2021)
# About 420 (0.61%) of roughly 69,000 compounds showed an effect of 50% or more. This is one part of a sample in which strong results are shown more often than they occur.
# Target: T1, Histidine--tRNA ligase (Leishmania infantum) (UniProt A4I591)
# T1 sequence (whole entry): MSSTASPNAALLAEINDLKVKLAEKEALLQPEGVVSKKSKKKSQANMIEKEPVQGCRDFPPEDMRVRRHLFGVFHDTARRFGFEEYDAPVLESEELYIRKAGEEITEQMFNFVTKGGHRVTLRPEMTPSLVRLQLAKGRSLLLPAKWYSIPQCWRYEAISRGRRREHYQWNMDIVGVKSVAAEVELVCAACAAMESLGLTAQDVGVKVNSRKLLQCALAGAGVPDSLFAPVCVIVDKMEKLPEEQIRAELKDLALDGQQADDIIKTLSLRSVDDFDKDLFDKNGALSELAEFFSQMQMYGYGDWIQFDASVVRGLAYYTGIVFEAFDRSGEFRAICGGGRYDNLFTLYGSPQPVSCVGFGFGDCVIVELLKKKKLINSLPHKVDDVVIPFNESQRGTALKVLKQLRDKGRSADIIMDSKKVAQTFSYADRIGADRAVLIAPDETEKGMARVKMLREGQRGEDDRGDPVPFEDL
# Assay: Leishmania infantum Histidine tRNA synthetase (LdHisRS)
# Assay type: functional
# Parameters: scale not given: in the data most compounds retested in dose-response had high values
# Settings: 30 µM
row,SMILES,Percent Effect
1,Cn1cc(C(=O)N2CC[C@@H]3[C@@H]2CCN3Cc2cccc(C#N)c2)cn1,3%
2,CCN1c2ccc(-c3cncn3CC(=O)NC(C)(C)C)cc2CC1C (stereo unspecified),42.1%
3,c1ccc(-c2noc(CN3CCc4cncnc4C3)n2)nc1,36%
4,CC(C)CC(=O)N1CC[C@H]2N(C)CC[C@@]2(C(=O)Nc2cccnc2)CC1,11.7%
5,O=C1CC2(CCN(Cc3ccc4cccc(O)c4n3)CC2)CN1,63.2%
6,Cc1nc(CN2CCCC2c2noc(C3CC3)n2)nc2ccccc12 (stereo unspecified),42.2%
7,CS(=O)(=O)NC[C@]12COC[C@H]1CN(C(=O)C1CC=CC1)C2,-44.5%
8,Cn1cc(NC(=O)NCc2ccoc2)ccc1=O,120%
9,O=C(CN1CCc2cncnc2C1)NCCOc1ccccc1,50%
10,CC(C)n1nc2c(cc1=O)CN(Cc1nc(-c3ccco3)no1)CC2,2.67%
11,NC(=O)c1ccc(N2CCCCC2)c(NC(=O)c2ccc(F)cc2F)c1,18.3%
12,Cc1cc(CN2CCc3nn(C(C)C)c(=O)cc3C2)no1,26.9%
13,Cc1nc(CCN)cc(N2CCC(O)(c3ccccc3)C2)n1 (stereo unspecified),7.04%
14,O=C(c1ccoc1)N1CC[C@@H]2O[C@H](COCc3ccccn3)CC[C@@H]21,7.52%
15,Cc1nc(CN2C[C@@H]3CN(C(=O)c4cccn4C)C[C@@H]3C2)cs1,-1.92%
16,CC(C(=O)Nc1ccnn1C(C)C)N1CCc2nn(C)c(=O)cc2C1 (stereo unspecified),25%
17,NC(=O)N1CC[C@@H]2O[C@@H](COCC(=O)N3CCCC3)CC[C@@H]21,0%
18,O=C1[C@H]2CN(S(=O)(=O)C3CC3)C[C@H]2CN1Cc1cccnc1,2.74%
19,Cc1nnc([C@@]23CCO[C@@H]2CCN(Cc2nccs2)C3)o1,7.92%

row,SMILES,Percent Effect
1,COc1cccn(CC(=O)N(C)CCC2CCOCC2)c1=O,91.2%
2,O=C(c1cc(-c2ccco2)cs1)N1CCOCC1,25%
3,CN(C)C[C@@H]1C[C@@H]2CN(C(=O)c3ccoc3)CC[C@@H]2N1CC1CC1,7.32%
4,O=C(c1ccoc1)N1CC[C@H]2OCC[C@@]2(COc2ncccc2F)C1,24.5%
5,CC(C)CN1C[C@@H]2OCC(=O)N(c3ccccc3)[C@@H]2C1,21.6%
6,Cc1nc(CN2CCO[C@H]3CN(C(=O)c4cccn4C)C[C@H]32)cs1,10.5%
7,c1ccc(CN2C[C@@H]3CC[C@H](C2)N(Cc2nnc(C4CC4)o2)C3)cc1,34%
8,COc1ccc(-c2nc(CCNCc3ccncc3)co2)cc1,24.5%
9,CCc1ccc(-c2c(C)c(-c3cnn(C)c3)nc(N)c2C#N)o1,19.7%
10,CCn1nnc2c1C(COCCN(C)C)CN(Cc1ccco1)C2 (stereo unspecified),1.89%
11,COCCOCC(=O)N1C[C@@H]2CC[C@H](Oc3ccccc3)[C@@H]2C1,26.3%
12,CNC(=O)[C@H]1C[C@@H]2CN(S(=O)(=O)c3cccc(F)c3)C[C@@H]2N1C,28.6%
13,CCCc1ccc(CN2CCN(c3ncccn3)[C@@H]3CS(=O)(=O)C[C@@H]32)o1,13.2%
14,CCCN1CCC(NC(=O)Nc2ccc(OC)c(OC)c2)CC1,1.33%
15,O=C(c1ccccc1)N1C[C@@H]2CCCO[C@@H]2[C@H](N2CCCC2)C1,22.8%
16,CCc1ccc(C(=O)NCCNc2ncccn2)cc1,2.63%
17,O=C([C@H]1C[C@@H]2[C@@H](C1)OCCN2CC1CC1)N1CCCC1,19.3%
18,CN1CCN(Cc2c(-c3ccco3)[nH]c3ncccc23)CC1,18.8%
19,NCCc1cccc(CN2CCN(c3ccccc3)C(=O)C2)c1,55.7%

row,SMILES,Percent Effect
1,CC(=O)Nc1ccc2nc(CN(C)Cc3snnc3C)ccc2c1,61.2%
2,c1cc(-c2ccc3c(c2)C2(CC3)CCN(c3nncs3)CC2)ccn1,74.2%
3,COCCCSc1ccc(NCc2scnc2C)cc1,9.09%
4,CS(=O)(=O)N1C[C@H]2CCCN(Cc3cccs3)[C@H]2C1,5.26%
5,CC(C)(C)CC(=O)N1CC[C@H]2NC(=O)N(Cc3ccccc3)C(=O)[C@H]21,30.6%
6,CCCn1nc2c(cc1=O)CN(Cc1cc(C)no1)CC2,69.7%
7,c1cnc(N2CCC3(CC2)CN(CC2CC2)c2ccccc23)nc1,70.7%
8,Cc1ccc(S(=O)(=O)Nc2ccc(=O)n(C)c2)c(Br)c1,32.7%
9,O=C(O)[C@@]12CN(c3cnccn3)C[C@@H]1CN(C1CCCC1)C2,21%
10,COc1ccc2c(c1)CC(NCc1cccc(NC(C)=O)c1)CC2 (stereo unspecified),43.6%
11,CN1[C@H]2CC[C@@H]1CN(C(=O)c1nnc3n1CCCC3)CC2,8.89%
12,O=C(Nc1ccccc1Cl)N1CCN(CC2CC2)[C@@H]2CS(=O)(=O)C[C@@H]21,8.2%
13,CN(C)CCn1c(=O)oc2ccc(NC(=O)N3CCCCCC3)cc21,59.8%
14,CC(C)NC(=O)[C@@H]1CCO[C@@H]2CCN(c3ncccn3)C[C@@H]21,11.1%
15,COc1ccccc1OCCNC(=O)CN1CCc2cncnc2C1,20.2%
16,CCCn1cc(NC(=O)c2ccc(N(C)CC)cc2)ccc1=O,31.5%
17,N#Cc1cccc(CNCCC(=O)N2CCc3sccc3C2)c1,5.38%
18,O=C(c1cocn1)N1C[C@@H]2CN(CC3CC3)CCO[C@@H]2C1,7.56%
